High-throughput results: PubChem, several laboratories
Yeast superoxide = reduction of superoxide in aged yeast, primary screen, HTS; S. cerevisiae aged cells, superoxide DHE fluorescence; active compounds read low; superoxide response (% of plate mean), % at 10 µM; 330,000 compounds, 0.18% hits; AID 2690, 2010;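 active = superoxide response under a set limit, about three screen SD below normal, cut at about 65% in these data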;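 also: yeast aged for seven days with compound at 30 °C before DHE staining; 100% = average MFI of all compound-treated wells on the plate with controls excluded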
SKN-1 block = suppressors of acrylamide-induced Pgst-4::GFP reporter in worms, primary screen, SKN-1 inhibitor project, whole organism, uHTS, GFP/RFP fluorescence ratio, strain VP596; inhibition, % at 21.8 µM; 360,000 compounds, 0.49% hits; C. elegans VP596 Pgst-4::GFP/RFP ratio, 24 h;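 active = interference check ratio from 0.5 to 1.5 plus GFP to RFP signal ratio inhibition reaching or exceeding a fixed threshold, cut at about 30% in these data, passing the limit was not always enough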
Platelet DG rel = inhibitors of platelet dense granule secretion, primary screen, cell-based, MLPCN, human platelets; human platelet-rich plasma, SFLLRN dense granule ATP release, luminescence; inhibition, %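 (compounds screened at 7.5 µM in platelet-rich plasma)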; 300,000 compounds, 0.22% hits; AID 1663, 2009;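 active = mean replicate score, as percent of positive control, at or above 50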
ABCB6 inh 2 = ABCB6 transporter inhibitors, primary screen, K562-ABCB6 cells, flow cytometry, MLPCN library. ATP-binding cassette sub-family B member 6 (Homo sapiens), Q9NP58. K562-ABCB6 porphyrin accumulation, 1 h; active compounds read low. 360,000 compounds, 0.19% hits. fluorescence ratio to DMSO, % at 10 µM;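 active = fluorescence ratio to DMSO below 75%, the collection mean minus 3 SD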;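 also: signal is porphyrin accumulated inside mitochondria; 100% equals median channel fluorescence of DMSO control wells; lower ratio means ABCB6 inhibition with less porphyrin fluorescence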
VLA-4 inh = inhibition in human VLA-4 binding assay, primary screen, VLA-4 allosteric modulator project, MLPCN library, flow cytometry, VLA-4 expressing cells; ligand binding flow cytometry; Integrin alpha-4 (Homo sapiens), P13612; 330,000 compounds, 0.2% hits; inhibition, % (about 7 µM as worked out from the volumes in the protocol); in the data active = inhibition above about 50%
* = called active by the depositor; / = not tested or not shown. Most compounds without a hit are left out; they make up all but 1.2% or so of the library.

SMILES	Yeast superoxide	SKN-1 block	Platelet DG rel	ABCB6 inh 2	VLA-4 inh
O=C(Nc1ccc(C(=O)N2CCCCC2)cc1)c1ccccc1	/	3.4	/	98.0	/
O=C(O)C(Oc1ccc2ccccc2c1)c1ccccc1 (stereo unspecified)	97.4	39.5*	2.8	99.0	0.8
CCOc1ccc(C(=O)O/N=C(\N)c2ccccn2)cc1	109.8	1.9	80.7*	90.0	-1.2
CCOc1ccc(NC(=O)C2CCCN(S(=O)(=O)c3c(C)n[nH]c3C)C2)cc1 (stereo unspecified)	110.7	22.9	-3.8	93.0	7.5
O=C(Nc1ccc(F)cc1)C(c1cc2ccccc2o1)N1CCN(C(=O)c2ccco2)CC1 (stereo unspecified)	/	8.1	/	/	/
COc1ccc(S(=O)(=O)N2CCC(C)CC2)cc1OC	110.9	4.2	3.6	99.0	3.3
COc1cccc(CN2CCN(Cc3ccco3)CC2)c1	95.8	16.3	-0.3	101.0	0.6
NC(c1csc(Nc2cc(NCCCO)ncn2)n1)c1ccccc1Cl (stereo unspecified)	/	7.4	/	101.0	/
c1ccc(Oc2cc(-c3ccccc3)ncn2)cc1	97.3	49.7*	-0.1	99.0	6.4
Clc1ccc(N=c2ssnc2Cl)cc1	97.2	92.0*	0.9	95.0	0.2
CCOC(=O)C1=CCCN(S(=O)(=O)c2ccc(C)cc2)C1	/	-0.9	/	98.0	/
Cc1ccccc1CN1C(=O)CN(S(C)(=O)=O)CC1(C)C(=O)Nc1ccc2c(c1)OCCO2 (stereo unspecified)	/	-5.2	/	/	/
O=S(=O)(Nc1nc2c(s1)CCCC2)c1ccc2ccccc2c1	100.5	-0.7	5.2	105.0	-2.8
CCCCCCn1c(=O)n2n(c1=O)[C@@H]1CN(S(=O)(=O)c3ccc(C)cc3)C[C@]1(O)[C@@H](OC(=O)NCc1ccccc1)C2	/	0.9	/	98.0	/
COc1ccc(C(C(=O)NC(C)(C)C)n2c(=O)c(-c3ccccc3)nc3ccccc32)cc1 (stereo unspecified)	/	11.8	/	/	/
O=[N+]([O-])c1cc(Cl)ccc1-c1nc(-c2ccccc2)no1	122.2	18.8	-0.6	100.0	19.7
CN(C)c1ccc(N=Nc2ccc3ncccc3c2)cc1	/	58.9*	/	98.0	/
Cc1cccc(C2=N/C(=C\c3cccnc3)C(=O)O2)c1	97.7	14.9	-4.8	68.0*	-16.4
Cc1ccc(NC(=O)C(=O)c2ccc(C)cc2)cc1	98.7	37.1*	-3.3	97.0	-4.0
Cc1cc(NC(=O)CCc2ccc(C)o2)no1	111.3	30.9*	4.5	91.0	3.9
CCc1nonc1NC(=O)c1oc2cc(Br)ccc2c1C	113.0	6.6	-9.7	93.0	-5.0
CN(CC(=O)Nc1ccc(F)cc1)C(=O)Cn1c(=O)oc2ccccc21	88.5	-2.7	/	100.0	10.2
CCOC(=O)[C@]12CCC=C1N(Cc1ccc3c(c1)OCO3)C(=O)[C@H](CC(=O)NCc1ccc(C)o1)C2	/	0.7	/	101.0	/
Cc1sc2nc(CN3CCN(S(=O)(=O)c4cccc5nonc45)CC3)[nH]c(=O)c2c1C	94.0	-4.8	-2.3	24.0*	14.4
Cc1c(C)n(Cc2ccc(F)cc2)c2ccc(C(=O)N3CCN(c4ccccn4)CC3)cc12	115.5	58.7*	5.9	103.0	23.7
SMILES	Yeast superoxide	SKN-1 block	Platelet DG rel	ABCB6 inh 2	VLA-4 inh
C=C(C)COc1ccc2oc(C)c(C(=O)OCCOC)c2c1	112.9	-15.4	-11.2	67.0*	-49.0
COc1ccc(NC(=O)c2cnn(-c3ccccc3)c2C)cc1	110.0	-0.9	59.2*	95.0	2.4
CCOc1ccc(NC(=O)C2CCCN(S(=O)(=O)c3c(C)nn(C)c3C)C2)cc1 (stereo unspecified)	103.1	34.0*	-4.8	99.0	-7.7
c1ccc(CSc2ncnc3sccc23)cc1	89.1	43.0*	4.9	101.0	8.5
Clc1cccc(-c2nc3ccc(Br)cn3c2Cc2ccccc2)c1	/	35.6*	/	103.0	/
c1cc2c(nn1)CCc1nonc1-2	125.1	44.1*	8.2	90.0	13.7
Cn1cccc1/C=C1\SC(=S)N(NC(=O)c2cccc(Cl)c2)C1=O	121.1	38.5*	/	105.0	-3.2
O=C1/C(=C/c2ccc([N+](=O)[O-])cc2)CCc2ccccc21	86.3	/	49.6*	/	8.1
CC(C)=CCC[C@H](C)C[C@@H]1Cc2[nH]c(=S)[nH]c(=O)c2[C@@H](c2ccc(F)cc2)O1	/	3.3	/	104.0	/
O=C(c1cc(-c2ccccc2)on1)N1CCc2ccccc2C1	130.1	37.5*	-3.7	92.0	-4.1
CC(C)(C)OC(=O)NCC12C=CC(O1)C1C(=O)N(Cc3ccccc3)C(=O)C12 (stereo unspecified)	104.5	37.0*	-1.4	97.0	9.3
O=C(NCC1CCCO1)c1nn2c(C(F)(F)F)cc(-c3cccs3)nc2c1Cl (stereo unspecified)	89.1	-28.0	-6.8	93.0	6.6
C(=C\c1nc(-c2cccnc2)no1)/c1ccccc1	100.3	65.7*	-6.9	82.0	1.4
Cc1nc(-c2ccc(NC(=O)c3ccco3)cc2)cs1	102.9	9.4	5.8	101.0	-2.0
COc1cccc(NC(=O)c2ccc3c(c2)OCO3)c1	96.0	-10.1	12.0	96.0	-2.4
O=C(O)c1cc(NC(=O)c2ccc([N+](=O)[O-])cc2)cc(NC(=O)c2ccc([N+](=O)[O-])cc2)c1	105.0	3.0	-3.2	93.0	10.5
Cc1ccc(NC(=O)CN2CCc3cc4c(cc3C2)OCCCO4)cc1C	117.0	6.7	-0.1	100.0	1.2
CSc1ncccc1C(=O)Nc1ncc(C)s1	111.0	12.8	-0.8	107.0	1.9
NC(=O)C(c1ccc(Sc2ccccc2)nn1)c1ccc(Cl)cc1Cl (stereo unspecified)	111.1	5.6	3.1	102.0	15.7
O=C(Nc1ccc(Cl)cc1)C(c1ccccc1)N(CCO)CCO (stereo unspecified)	98.6	36.8*	1.8	94.0	-6.3
COCCn1cc(C(=O)NCCN(C)C)c2c3ccccc3n(C)c2c1=O	88.1	14.4	-2.9	104.0	-5.9
Cc1ccc2ncccc2c1	133.1	-0.6	/	102.0	11.2
CC(C)c1ccc([C@@H]2O[C@H](CCc3ccccc3)CC3=C2C(=O)OC(C)(C)O3)cc1	/	-4.8	/	116.0	/
O=C(NCc1cccnc1)c1cc(C2CCCCN2C(=O)OCCF)on1 (stereo unspecified)	/	13.4	/	91.0	/
O=C(c1cc(-c2ccc(Cl)cc2)on1)N1CCc2ccccc2C1	91.3	7.5	-0.3	86.0	2.1
SMILES	Yeast superoxide	SKN-1 block	Platelet DG rel	ABCB6 inh 2	VLA-4 inh
COC(=O)c1ccsc1NC(=O)CN1CCN(Cc2ccc3c(c2)OCO3)CC1	96.4	14.6	-0.5	103.0	4.9
Cc1ccc(CSc2nc3ccccc3c(=O)n2Cc2ccco2)cc1	100.5	38.3*	/	89.0	2.7
O=C(/C=C/Nc1ccc(F)cc1Br)c1ccccc1	95.4	37.0*	52.3*	94.0	6.4
N/C(=N\OCc1ccc([N+](=O)[O-])cc1)c1ccccn1	88.3	/	62.6*	/	7.2
CCOC(=O)[C@]12CCC=C1N(Cc1ccc3c(c1)OCO3)C(=O)[C@H](CC(=O)N1CCN(C(=O)c3ccco3)CC1)C2	/	6.9	/	93.0	/
Cc1cc(Br)ccc1NC(=O)CNC(=O)Cn1ncc(Cl)c(Cl)c1=O	108.7	-8.7	11.7	89.0	49.8*
